SMILES strings stand for the structures. The whole screen tested about 400,000 compounds, of which about 13,000 (3.2%) were called active. Not shown: some 18% with an inconclusive outcome. Calls come from the whole dose curve; as a rule, active = well fitted cell-killing curve with a large enough effect; inconclusive = small, poorly fitted or top-dose-only effect, or effect the other way; inactive = flat fitted curve, though single readings scatter. Shown is part of a subset that was picked to be rich in actives.
% is set by controls: 0 for no effect and ±100 for the full control effect; potency is the fitted concentration of half-maximal effect.

A short description of this assay: qHTS assay for MDR1-selective chemotherapeutics: Primary screen using the drug-selected MDR subline cells KB-V1. Note: nearly all actives have a fitted effect of over 60% in size. The note with it: KB-V1 MDR cells viability, CellTiter-Glo, 72 h; series mostly up to 46.1 µM; activity change, negative = cytotoxicity: at the top concentration. The text has this:
A prime difficulty in effectively treating cancer is the development of cellular resistance to multiple structurally unrelated anticancer drugs, a phenomenon known as multidrug resistance (MDR). […] Numerous strategies to overcome P-gp-mediated MDR have been explored, including the design of drugs that evade recognition and efflux, and development of inhibitors to block efflux and restore drug accumulation. […] An alternative approach is to exploit resistance by identifying drugs that target MDR cells over the non-resistant parental cells from which they were selected. […] The development of MDR1-selective agents represents a new strategy for resolving multidrug resistance, as it remains a long-standing clinical challenge for cancer chemotherapy.
Our goal is to identify compounds that selectively kill P-gp-expressing MDR cells. We will identify MDR1-selective compounds by comparing toxicity of compounds in the screening library against parental, drug-naive (KB-3-1) adenocarcinoma cells as well as their drug-selected MDR sub-line (KB-V1). The differential toxicity of compounds against these two cell lines will be used to identify MDR1-selective compounds, whose cytotoxicity is potentiated, rather than diminished, by P-gp expression. This assay will be utilized to conduct a quantitative high-throughput screen (qHTS) in collaboration with the NIH Chemical Genomics Center to identify selective agents, and probe hits arising from the screen will be validated using secondary assays and characterized through a well-established follow-up research program. This screen was run against the entire NCGC library collection of about 400,000 compounds.
NIH Molecular Libraries Probe Production Network [MLPCN]
NIH Chemical Genomics Center [NCGC]
PI: Michael Gottesman, National Cancer Institute, NIH
Briefly, 5 microL of media containing either KB-V1 cells (columns 1-2, 4-48) are dispensed into Greiner white, treated solid-bottom 1536-well assay plates (media-only control is added to column 3). Compounds are then transferred via Kalypsys pin tool equipped with 1536-pin array (10 nL slotted pins, V&P Scientific, San Diego, CA). Following addition of compound, the plates are incubated at 37 degrees C for 72 hours. CellTiter-Glo (2.5 µL/well) is then added, and the plates are read in a ViewLux reader (Perkin-Elmer, clear luminescence filter, 1 second exposure, 1x binning) following a 10 minute incubation. All cells are dispensed in DMEM phenol-red free media containing 10% FBS.
Library plates were screened starting from the lowest and proceeding to the highest concentration. Vehicle-only plates, with DMSO being pin-transferred to columns 5-48, will be inserted uniformly at the beginning and the end of each library in order to monitor and record any shifts in the background, which can be affected by reagent dispensers or loss in enzyme activity over time. Screening data will be corrected, normalized, and concentration-effect relationships will be derived by using publicly-available NCGC, NCATS curve fitting algorithms (http://ncgc.nih.gov/pub/openhts).
On to `COCCCNCCOCCOc1ccc(Cl)cc1Br`, for which the “activity change, negative = cytotoxicity” value was -3.06% (inactive).

On to `CCN(CC)c1ncnc2c1ncn2[C@H]1CN(Cc2cccs2)C[C@@H](CO)O1`, for which the “activity change, negative = cytotoxicity” value is 1.22% (inactive).

As to `COc1cccc(C(=O)OCC(=O)c2[nH]c(C)c(C(C)=O)c2C)c1`, the “activity change, negative = cytotoxicity” value was -9.26% (inactive).

As for `COc1ccc(CNC(=O)CCn2cccc2)cc1`, the “activity change, negative = cytotoxicity” value is 5.31% (inactive).

As for `O=C(C[C@H]1CC[C@@H](NC(=O)c2ccncc2)[C@@H](CO)O1)NCC1CC1`, the “activity change, negative = cytotoxicity” value was -2.33% (inactive).

For the compound `Cc1cccc2c1-c1sc(C(=O)Nc3ccc(F)cc3F)cc1CO2`, the “activity change, negative = cytotoxicity” value is 2.92% (inactive).

Consider `O=C(CN1CCOCC1)N1CCCc2c1c(=O)oc1ccc(OCc3ccccc3)cc21`, for which the Potency was 18.4 µM (active).

For `CC(NC(=O)c1ccccc1F)c1cccc2ccccc12` (configuration not stated), the “activity change, negative = cytotoxicity” value is -13.6% (inactive).

Regarding `O[C@@H]1C[C@H](c2ccccc2)N(Cc2cccs2)C[C@H]1n1cc(C2CC2)nn1`, the “activity change, negative = cytotoxicity” value is 18.2% (inactive).

Consider `CC(=O)NN=C(C)c1ccc(NC(=O)C2CC2)cc1`, for which the “activity change, negative = cytotoxicity” value is 13.9% (inactive).

As to `CCc1cc2c(N3CCN(c4nnc(CC)s4)CC3)ncnc2s1`, the Potency was 3.66 µM (active).

As for `N#Cc1cnn2cc(CCN3CCOCC3)c(-c3ccc(F)cc3)nc12`, the “activity change, negative = cytotoxicity” value is -3.16% (inactive).

For the compound `Cc1ccc(S(=O)(=O)N2CCN(c3ccccc3)CC2)cc1C`, the “activity change, negative = cytotoxicity” value is -13.5% (inactive).

As to `CCC1(C(=O)c2ccccc2)C(c2cccc([N+](=O)[O-])c2)C1(C(=O)OC)C(=O)OC` (configuration not stated), the Potency is 23.1 µM (active).

As to `Cc1ccc(C)c(N2CCN(C(=O)CCCCn3c(=O)[nH]c4ccccc4c3=O)CC2)c1`, the Potency was 6.51 µM (active).

On to `COc1ccc(-c2[nH]nc(-c3ccccc3)c2-c2nc3ccccc3[nH]2)cc1`, for which the “activity change, negative = cytotoxicity” value was -2.23% (inactive).

As for `Cc1cccc2nc(CSc3nc4[nH]ncc4c(=O)n3-c3cccc(Cl)c3)cc(=O)n12`, the Potency is 23.1 µM (active).

As for `Cc1ccc(N2C(=O)S/C(=C/c3cn(C)c4ccccc34)C2=O)cc1`, the “activity change, negative = cytotoxicity” value was 2.62% (inactive).

`Cc1ccc(S(=O)(=O)N2C[C@H]3C(=O)C[C@@H](c4cccc5ccccc45)N(S(=O)(=O)c4ccc(C)cc4)[C@H]3C[C@H]2c2ccc(Cl)cc2)cc1`: the “activity change, negative = cytotoxicity” value is 7.7% (inactive).

As to `COc1ccc(N2c3ccccc3CN(Cc3ccccc3)[C@@H](C)[C@H]2Cc2ccc(-c3ccccc3)cc2)cc1`, the “activity change, negative = cytotoxicity” value is 2.89% (inactive).

On to `CCCCC12CN3CC(C)(CN(C1)C3c1ccc(O)c(OC)c1)C2=O` (configuration not stated), for which the “activity change, negative = cytotoxicity” value is -1.76% (inactive).

As to `Cc1ccc(Sc2ccc(NC(=O)c3ccc(F)cc3)cc2C#N)cc1`, the “activity change, negative = cytotoxicity” value was 0% (inactive).

Consider `Cc1nc2c(OCC(=O)C(C)(C)C)cccn2c1N(C)Cc1cccs1`, for which the “activity change, negative = cytotoxicity” value was -14.1% (inactive).

Regarding `O=C(COC(=O)c1cncc(Br)c1)Nc1ccc(S(=O)(=O)N2CCOCC2)cc1`, the “activity change, negative = cytotoxicity” value is 19.1% (inactive).

With `NS(=O)(=O)c1ccc(NC(=O)C(=O)Nc2ccc3nc4n(c(=O)c3c2)CCCCC4)cc1`, the “activity change, negative = cytotoxicity” value is 17.5% (inactive).

Regarding `CCCNS(=O)(=O)c1ccc(CCC(=O)N2CCCC2)cc1`, the “activity change, negative = cytotoxicity” value is -7.52% (inactive).

In the case of `O=C(O)C1=C/C(=C/C=[N+]2c3cc(O)c(O[C@H]4OC(CO)[C@@H](O)[C@@H](O)[C@@H]4O)cc3C[C@@H]2C(=O)[O-])C[C@H](C(=O)O)N1` (some centres not stated), the “activity change, negative = cytotoxicity” value was 17% (inactive).

Turning to `COC(=O)C[C@H]1C[C@@H]2c3cc(N(C)C)ccc3O[C@@H]2[C@H](CO)O1`, the “activity change, negative = cytotoxicity” value is 12% (inactive).

In the case of `Cc1ccc(CC(=O)Nc2ccc(S(=O)(=O)N3CCOCC3)cc2)cc1C`, the “activity change, negative = cytotoxicity” value is -19.5% (inactive).

As to `CCc1cc(C(=O)N(CC)CC(=O)Nc2c(F)cccc2F)sc1C`, the “activity change, negative = cytotoxicity” value was -25.8% (inactive).

For `CCCC(C(=O)n1nc(C)cc1C)C(NS(=O)(=O)c1ccc(C)cc1)c1ccccc1` (configuration not stated), the Potency was 23.1 µM (active).

Take `CCOC(=O)N1CCN(S(=O)(=O)c2cc(Br)cc3c2N(C(=O)C2CC2)CC3)CC1`: the “activity change, negative = cytotoxicity” value is -6.54% (inactive).

In the case of `COCC1CCCCN1C(=O)c1cc(COc2ccc(C)c(C)c2)on1` (configuration not stated), the “activity change, negative = cytotoxicity” value was -25.6% (inactive).

`CCc1nc2ccc(C(=O)N3CCC(O)(Cc4ccccc4)CC3)cn2c1N(C)C(=O)Cc1ccccc1`: the “activity change, negative = cytotoxicity” value was 19.7% (inactive).

Regarding `COc1cc(CNc2ncnc3c2ncn3[C@H]2CN(Cc3cccs3)C[C@@H](CO)O2)cc(OC)c1OC`, the “activity change, negative = cytotoxicity” value is 4.08% (inactive).

`O=C(NC1C2CC3CC(C2)CC1C3)c1ccc(N2CCNCC2)c([N+](=O)[O-])c1` (configuration not stated): the “activity change, negative = cytotoxicity” value was -24.8% (inactive).

Take `CCOc1ccccc1NC(=S)C(=C([O-])c1ccc2c(c1)OCCO2)[n+]1ccc(CC)cc1`: the “activity change, negative = cytotoxicity” value is -25.9% (inactive).

As for `Cc1ccc(CCNC(=O)CN2C(=O)CSc3ccc(S(=O)(=O)N4CCOCC4)cc32)cc1`, the “activity change, negative = cytotoxicity” value is 15.4% (inactive).

As to `CN(C)C(=S)N=c1ssc(=S)n1Cc1ccco1`, the Potency was 4.11 µM (active).

Take `COC(=O)c1ccc(COc2ccc(/C=N/NC(=O)C(=O)Nc3ccc(OC)cc3)cc2OC)o1`: the “activity change, negative = cytotoxicity” value is -3.79% (inactive).

For the compound `CN(c1cccc(NC(=O)Nc2ccc(Cl)cc2)c1)S(C)(=O)=O`, the “activity change, negative = cytotoxicity” value was -4.54% (inactive).

With `COc1ccc(C(=O)NC(=S)NNC(=O)c2c(-c3ccccc3)noc2C)cc1`, the Potency is 6.51 µM (active).

Turning to `Cc1[nH]c2ccccc2c1C(=O)C(=O)NCc1nnnn1-c1cccc(F)c1`, the “activity change, negative = cytotoxicity” value was 12.9% (inactive).

For the compound `CCN(CCO)C(=S)Nc1cc(C(=O)OC)ccc1C(=O)OC`, the “activity change, negative = cytotoxicity” value is -19.1% (inactive).

For `Cc1nn(CC(=O)NCc2ccccn2)c(C)c1[N+](=O)[O-]`, the “activity change, negative = cytotoxicity” value is 19.4% (inactive).

On to `COC(=O)c1ccc2nc(-c3ccc(OC)c(OC)c3)c(Cc3ccccc3)n2c1`, for which the “activity change, negative = cytotoxicity” value is -3.03% (inactive).

Turning to `COc1ccc(-n2c(=O)c3ccccc3n(Cc3ccccc3Cl)c2=O)cc1`, the “activity change, negative = cytotoxicity” value is 29.4% (inactive).

As for `O=C(Nc1ccc(Br)cc1)c1ccc(Br)c(S(=O)(=O)NCc2ccccc2)c1`, the Potency is 13 µM (active).

With `CCN1CCN(CCNC(=O)c2ccc3c(c2)NC(=O)/C(=C\c2cccc(Cl)c2)S3)CC1`, the “activity change, negative = cytotoxicity” value was 16.5% (inactive).

For `C[C@H]1CN([C@@H](C)CO)C(=O)CCCn2cc(nn2)CO[C@@H]1CN(C)S(=O)(=O)c1cccs1`, the “activity change, negative = cytotoxicity” value was 25.4% (inactive).

With `CC1=C(C(=O)Nc2ccccc2Cl)C(c2cccs2)n2ncnc2N1` (configuration not stated), the “activity change, negative = cytotoxicity” value was -6.43% (inactive).

As to `O=C(Nc1nnc(S(=O)(=O)N2CCCc3ccccc32)s1)c1cccc(F)c1`, the “activity change, negative = cytotoxicity” value is -5.74% (inactive).

In the case of `COc1ccc(Cl)cc1NC(=O)COC(=O)C(CC(C)C)N1C(=O)C2CC=CCC2C1=O` (configuration not stated), the Potency is 10.3 µM (active).

As for `COc1cc(OC)c2c(-c3cccc(-c4cccc(N)c4)c3)cc(=O)oc2c1`, the Potency is 7.31 µM (active).

On to `COc1ccc(S(=O)(=O)N2CCN(C(=O)NC3CCCCC3)CC2)cc1`, for which the “activity change, negative = cytotoxicity” value is 2.42% (inactive).

As for `O=C(Nc1ccc(Cl)c(C(F)(F)F)c1)C1Cc2c(-c3ccccc3Oc3ccccc3)ccnc2O1` (configuration not stated), the “activity change, negative = cytotoxicity” value was 3.66% (inactive).

As to `O=C(Nc1ccc(F)cc1)c1ccc(S(=O)(=O)NCc2cccnc2)cc1`, the “activity change, negative = cytotoxicity” value is 0% (inactive).

For the compound `COc1ccc(NC(=O)C2Cc3c(-c4cccc(NC(C)=O)c4)ccnc3O2)cc1OC` (configuration not stated), the “activity change, negative = cytotoxicity” value was -18.5% (inactive).

With `COc1ccc(-c2cnc3c(c2)C(=O)N([C@H](C)CO)C[C@@H](C)[C@H](CN(C)Cc2ccccc2)O3)cc1`, the “activity change, negative = cytotoxicity” value was 20.4% (inactive).

With `COc1cccc(CNCc2c(C(=O)O)n(Cc3ccc(C)cc3)c3cc(C)ccc23)c1OC`, the “activity change, negative = cytotoxicity” value was -12.2% (inactive).

For the compound `CC(=O)Nc1cnc(-c2ccc(O)cc2C)cn1`, the “activity change, negative = cytotoxicity” value is -0.324% (inactive).

Consider `Cc1ccccc1CS(=O)(=O)CC1(O)CCN(C(=O)c2cccc(C(F)(F)F)c2)CC1`, for which the Potency is 14.6 µM (active).
